ELG1 DNA repair = qHTS screen for small molecules that inhibit ELG1-dependent DNA repair in human embryonic kidney (HEK293T) cells expressing luciferase-tagged ELG1. HEK293T ELG1-luciferase reporter, luminescence, 16 h; DNA damage induced by 5-fluorouridine. Potency, µM (series often up to 46.1 µM), without a hit: at the top dose activity change, negative = inhibition, actives largely listed as inhibitors. actives 2.3% (n = 330,000). AID 504467, 2011; further: on the % scale 0 is the no-effect control and ±100 the full control effect; nearly all actives have a fitted effect of over 55% in size
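Reporter activity after DNA damage by 5-fluorouridine is monitored. Compound-treated cells incubate 16 hr at 37 °C, then ONE-Glo is added for 30 min before luminescence reading.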
Rab9 prom act = qHTS Assay for Rab9 Promoter Activators; Huh7 Rab9 promoter-luciferase reporter, luminescence, 24 h; actives 2.8% (n = 320,000); Potency, µM (doses to about 9.22 µM), for inactives: at the top dose activation, negative = inhibition, usual class: activators; further: % of control where 0% means no effect; nearly all actives have a fitted effect of over 60% in size
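Promoter activation is measured as luciferase luminescence in Huh7 cells stably transfected with a Rab9 promoter–luciferase construct, following 24 h compound exposure at 37 °C and 10 min reagent incubation at ambient temperature.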
FLuc modulator = qHTS profiling assay for firefly luciferase inhibitor/activator using purifed enzyme and Km concentrations of substrates (counterscreen for miR-21 project). actives 6.9% (n = 360,000). Potency, µM (titrated, usually from 57.5 µM), without a hit: at the highest dose activity change, negative = inhibition, actives largely listed as inhibitors. purified FLuc, Km substrates, luminescence inhibition. Luciferin 4-monooxygenase (Photinus pyralis), P08659;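 further: plate controls were vehicle for no effect and reference inhibitor for full effect; nearly all actives have a fitted effect of over 55% in size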
Target sequence (P08659 whole entry, looked up): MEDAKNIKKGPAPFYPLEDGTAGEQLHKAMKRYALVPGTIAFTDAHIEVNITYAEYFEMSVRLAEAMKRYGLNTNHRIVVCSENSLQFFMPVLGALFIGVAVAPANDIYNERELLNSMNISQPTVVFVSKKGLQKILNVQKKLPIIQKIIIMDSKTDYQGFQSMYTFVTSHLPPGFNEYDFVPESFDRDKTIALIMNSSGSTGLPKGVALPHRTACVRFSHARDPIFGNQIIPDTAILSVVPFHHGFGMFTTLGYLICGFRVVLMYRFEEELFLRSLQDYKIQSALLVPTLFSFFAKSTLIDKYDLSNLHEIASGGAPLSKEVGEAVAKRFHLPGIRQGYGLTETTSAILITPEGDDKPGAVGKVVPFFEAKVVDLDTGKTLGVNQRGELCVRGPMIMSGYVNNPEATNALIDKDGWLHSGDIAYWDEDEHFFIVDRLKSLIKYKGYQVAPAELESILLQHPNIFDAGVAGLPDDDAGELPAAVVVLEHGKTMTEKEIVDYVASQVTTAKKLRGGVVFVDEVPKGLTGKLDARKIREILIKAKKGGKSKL
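Purified P. pyralis luciferase, 10 nM final, with Km-level 10 uM D-luciferin and 10 uM ATP in 50 mM Tris acetate pH 7.5, 10 mM Mg acetate, 0.01% Tween-20, 0.05% BSA; 6-point qHTS titration about 60 µM downward; luminescence read.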
ELG1 genotoxic = qHTS screen for small molecules that induce genotoxicity in human embryonic kidney (HEK293T) cells expressing luciferase-tagged ELG1; HEK293T ELG1-luciferase reporter, luminescence, 16 h; Potency, µM (doses to about 46 µM), for the others: at the highest dose activity change, positive = activation, usual class: activators; actives 1.3% (n = 330,000); AID 504466, 2011; further: % of control where 0% means no effect; nearly all actives have a fitted effect of over 60% in size
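Cells (2,000/well) expressing the ELG1-luciferase fusion are dosed by pin tool and kept 16 hr at 37 °C, 5% CO2. Signal comes from ONE-Glo luciferase reagent after 30 min at room temperature.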
SMN2 splice up = qHTS Assay for Enhancers of SMN2 Splice Variant Expression; HEK293 SMN2-luciferase splicing reporter, luminescence, 30-36 h; Potency, µM (series often up to 46.1 µM), for the others: top-dose activity change, positive = activation, usual class: activators; actives 2.8% (n = 210,000); AID 1458, 2008; further: % of control where 0% means no effect; nearly all actives have a fitted effect of over 55% in size
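qHTS luciferase splicing reporter: luminescence rises when SMN2 exon 7 is included in transfected HEK293 cells. Compound exposure lasted 30-36 h at 37C, with 4.5 mM final sodium butyrate as control, followed by a ONE-Glo read.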
NPC1 prom act = qHTS Assay for NPC1 Promoter Activators; Huh7 NPC1 promoter luciferase reporter, 24 h; AID 485313, 2010; Potency, µM (titrated, usually from 9.22 µM), for inactives: at the top dose activation, usual class: activators; actives 2.4% (n = 320,000); further: % of control where 0% means no effect; nearly all actives have a fitted effect of over 60% in size
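Stable NPC1-promoter luciferase Huh7 line; cpd (DMSO) 24 h, 37 °C, 5% CO2; Amplite luciferase reagent 10 min RT; luminescence readout. qHTS format.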
* hit, by the source's call; ? = inconclusive; nt = no result given; [ ] = another dose, or the depositor's remark. Compounds with a hit are over-represented: about 9.2% of the library has one in this group of screens. The call rests on the fitted dose curve; in most records, active means well fitted curve in the direction sought with a large enough effect; inconclusive means small, poorly fitted or top-dose-only effect, or another doubt; inactive means no such curve, though single readings can be large; an effect the other way counts as inactive or inconclusive. Potency means the concentration at half of the fitted maximal effect.

SMILES	ELG1 DNA repair	Rab9 prom act	FLuc modulator	ELG1 genotoxic	SMN2 splice up	NPC1 prom act
Cc1nnsc1C(=O)Nc1ccc(S(=O)(=O)N2CCCCC2C)cc1 (stereo unspecified)	?	-4%	1%	1%	nt	-3%
CCN(CC)CCN(C(=O)c1ccc(CN2CCCCC2)o1)C(C(=O)NC1CCCCC1)c1ccc(F)cc1 (stereo unspecified)	206%	1%	-2%	2%	nt	-4%
O=C1c2ccccc2CC1Sc1nnc(-c2ccccn2)o1 (stereo unspecified)	?	25%	12µM*	8%	17%	17%
Cc1cc(C)cc(Nc2cc(C(=O)NCc3ccccc3)c3ccccc3n2)c1	nt	nt	4.8µM*	nt	-9%	nt
COc1ccc(-c2nc3c(c4c2C[C@H](c2ccccc2)OC4)CN(S(=O)(=O)c2ccc4c(c2)OCCN4C)CC3)c(C)c1	nt	nt	nt	nt	-2%[9.22 µM]	nt
Cc1ccc2c(c1)N(C(=O)CCC(=O)NCCCN1CCC(Cc3ccccc3)CC1)CCO2	-18%	5%	2%	-3%	nt	-4%
Cc1ccccc1S(=O)Cc1ccc(C(=O)NCc2ccccc2Cl)o1 (stereo unspecified)	nt	nt	-14%	nt	-30%	nt
CCCC(=O)Nc1cccc(-c2nc3ncccc3o2)c1	nt	nt	6%	nt	3.5µM*	nt
CC(C)c1ccc(NC(=O)c2sccc2-n2cccc2)cc1	?	2.8µM*	?	5%	nt	4µM*
Cc1ccccc1-c1nc(CS(=O)(=O)CC(=O)NCCCc2ccccc2)c(C)o1	nt	nt	-18%	nt	-12%	nt
O=C(O)c1cccc(NC(=O)c2ccc(S(=O)(=O)c3ccccc3)cc2)c1	-2%	11%	?	1%	0%	11%
Cc1ccc(-n2ncc3c(SCC(=O)NNC(=O)C(C)C)ncnc32)cc1	?	13%[1.84 µM]	7.6µM*	8%	nt	24%
Cc1ccsc1/C=N/n1cnnc1	7%	-1%	-3%	0%	nt	0%
O=C(c1cnccn1)N1CCC2(CCCN(c3ccc(-c4ccccc4)cc3)C2)CC1	nt	nt	nt	nt	4µM*	nt
O=C(CSc1ccc2nc(-c3ccccc3)cn2n1)NCC1CCCO1 (stereo unspecified)	?	?	19µM*	10%	nt	?
O=C(Nc1ccc(NC(=O)c2ccc(Cl)cc2Cl)cc1)c1ccc2c(c1)OCO2	14%	0%	0%	1%	nt	-3%
Cc1ccccc1Nc1nc(N)nc(COC(=O)c2ccc(O)cc2)n1	?	16%	-11%	2%	16%	-2%
COC(=O)C1=C(C)N(Cc2cccnc2)C(=O)/C1=C\c1sccc1C	21µM*	-1%	-7%	0%	nt	-7%
N#C/C(=C\c1ccc[nH]1)C(=O)Nc1ccccc1F	?	0.5µM*	?	12µM*	nt	1.3µM*
O=C(O)c1ccccc1C(=O)NC1CCCCNC1=O (stereo unspecified)	-6%	-4%	-2%	1%	nt	12%
C=C(C)CCOC(=O)C(CC(=O)O)NCc1ccco1 (stereo unspecified)	0%	-1%	8%	0%	nt	-5%
COc1ccccc1-c1cc(C(=O)N2CCc3ccccc3C2)c2ccccc2n1	13µM*	0%	0%	-6%	-24%	-5%
O=[N+]([O-])c1cccc(C2=NC(c3ccccc3)CO2)c1 (stereo unspecified)	?	?	27µM*	?	2%	?
CCOC(=O)[C@H]1[C@H]2COc3cc(OC)ccc3[C@@H]2N2C(=O)CN(Cc3ccc(C)cc3)C(=O)[C@@]12C	-16%	-3%	4%	0%	nt	-1%
CC(C)N1C(=O)CCC1C(=O)NCc1ccco1 (stereo unspecified)	-3%	-5%	1%	1%	nt	-6%
SMILES	ELG1 DNA repair	Rab9 prom act	FLuc modulator	ELG1 genotoxic	SMN2 splice up	NPC1 prom act
COc1ccc(N2CCN(C(=O)CC(C)S(=O)(=O)c3ccc4c(c3)NC(=O)CO4)CC2)cc1 (stereo unspecified)	13µM*	-7%	3%	-14%	nt	-5%
O=C(Cn1nnc(-c2ccc(C(F)(F)F)cc2)n1)NCCc1ccccc1	nt	nt	-1%	nt	4%	nt
C=C(C)CNC(=O)c1ccc2nc(Cc3ccc(OC)cc3)oc2c1	?	2.8µM*	11µM*	?	nt	2.2µM*
COc1cc(/C=N/NC(=S)Nc2cccc(C(=O)O)c2)ccc1O	-7%	?	4.3µM*	1%	10%	?
CC1CCCCC1NC(=O)CCNS(=O)(=O)c1ccc2c(c1)CCC(=O)N2 (stereo unspecified)	13%	4%	-4%	4%	nt	-3%
COC(=O)c1ccc(Cl)cc1NC(=O)N(Cc1ccc(C)o1)C1CCN(C(C)=O)CC1	nt	nt	5%	nt	nt	nt
Cc1ccc(-c2nc(SCC(=O)Nc3cc(S(=O)(=O)N4CCCCC4)ccc3Cl)n[nH]2)cc1	-14%	-7%	15µM*	0%	5%[1.84 µM]	-5%
CCOc1ccc(-n2nc3cc(C)c(N)cc3n2)cc1	?	0.45µM*	0.34µM*	?	nt	0.45µM*
O=c1cc(-c2ccc(O)cc2)oc2cc(O)cc(O)c12	nt	20%[46.1 µM]	nt	nt	22µM*	?
O=C(N/N=C/c1ccc2nccnc2c1)c1ccc(Br)cc1	-17%	-1%	?	4%	nt	-1%
CSc1nn(Cc2cccc(Cl)c2)c(N(C(C)=O)C(C)=O)c1S(=O)(=O)c1ccccc1	nt	nt	-2%	nt	-7%	nt
CCOC(=O)C1CCCN(C(=S)Nc2cc(C)cc(C)c2)C1 (stereo unspecified)	-6%	2%	-1%	-7%	19%	2%
Fc1ccc(-c2nc3ccccc3[nH]2)cc1	?	2.5µM*	12µM*	?	10µM*	2.5µM*
Cc1cccc(NC(=O)C2C3C=CC(C4CC34)C2C(=O)O)c1 (stereo unspecified)	25%	0%	17µM*	6%	-29%	-1%
COCc1ccc(C(=O)N(C)CC2CCCN(CCc3ccccc3F)C2)o1 (stereo unspecified)	7%	-7%	1%	-1%	nt	-1%
O=C(NC(=S)Nc1cccc(CO)c1)c1ccc(-c2ccccc2)cc1	10%	1.6µM*	?	3%	?	1µM*
